Read-outs that look alike come from different tables or passages of the source.
Experiments:
[1] = test system: NEK11; conditions: concentration: 1 μM, replicates: in singlicate; n = 1
[2] = test system: NEK1; conditions: concentration: 1 μM, replicates: in singlicate; n = 1
[3] = test system: NEK2; conditions: concentration: 1 μM, replicates: in singlicate; n = 1
[4] = test system: NEK3; conditions: concentration: 1 μM, replicates: in singlicate; n = 1
[5] = test system: NEK4; conditions: concentration: 1 μM, replicates: in singlicate; n = 1
[6] = test system: NEK5; conditions: concentration: 1 μM, replicates: in singlicate; n = 1
[7] = test system: NEK6; conditions: concentration: 1 μM, replicates: in singlicate; n = 1
[8] = test system: NEK7; conditions: concentration: 1 μM, replicates: in singlicate; n = 1
[9] = test system: NEK9; conditions: concentration: 1 μM, replicates: in singlicate; n = 1
[10] = test system: T1, NIK; conditions: concentration: 1 μM, replicates: in singlicate; n = 1
T1 construct: gene MAP3K14

[11] = test system: T2, NIM1; conditions: concentration: 1 μM, replicates: in singlicate; n = 1
T2 construct: gene MGC42105

[12] = test system: NLK; conditions: concentration: 1 μM, replicates: in singlicate; n = 1
[13] = test system: T3, OSR1; conditions: concentration: 1 μM, replicates: in singlicate; n = 1
T3 construct: gene OXSR1

[14] = test system: PAK1; conditions: concentration: 1 μM, replicates: in singlicate; n = 1
[15] = test system: PAK2; conditions: concentration: 1 μM, replicates: in singlicate; n = 1
[16] = test system: PAK3; conditions: concentration: 1 μM, replicates: in singlicate; n = 1
[17] = test system: PAK4; conditions: n = 1
[18] = test system: PAK6; conditions: n = 1
[19] = test system: PAK7; conditions: concentration: 1 μM, replicates: in singlicate; n = 1
[20] = test system: T4, PCTK1; conditions: concentration: 1 μM, replicates: in singlicate; n = 1
T4 construct: gene CDK16

[21] = concentration: 1 μM, replicates: in singlicate
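Also: KINOMEscan kinase panel screen.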

CN1CCN(Cc2cccc(-c3ccc4c(Nc5ccc(Oc6ccccc6)cc5)ccnc4c3)c2)CC1 [GW578342]
%Inh [1]: 28%
%Inh [2]: 0%
%Inh [3]: 0%
%Inh [4]: 3%
%Inh [5]: 0%
%Inh [6]: 0%
%Inh [7]: 0%
%Inh [8]: 0%
%Inh [9]: 16%
%Inh [10]: 24%
%Inh [11]: 22%
%Inh [12]: 41%
%Inh [13]: 4%
%Inh [14]: 16%
%Inh [15]: 0%
%Inh [16]: 29%
%Inh [17, 21]: 0%
%Inh [18, 21]: 0%
%Inh [19]: 0%
%Inh [20]: 0%

COc1cc(Nc2nccc(N3CCC(NC(=O)Nc4cccc(C(C)=O)c4)C3)n2)cc(OC)c1OC (centres unmarked) [GSK1379753]
%Inh [1]: 0%
%Inh [2]: 58%
%Inh [3]: 43%
%Inh [4]: 41%
%Inh [5]: 30%
%Inh [6]: 100%
%Inh [7]: 1%
%Inh [8]: 45%
%Inh [9]: 27%
%Inh [10]: 5%
%Inh [11]: 11%
%Inh [12]: 21%
%Inh [13]: 6%
%Inh [14]: 0%
%Inh [15]: 0%
%Inh [16]: 100%
%Inh [17, 21]: 0%
%Inh [18, 21]: 7%
%Inh [19]: 13%
%Inh [20]: 10%

CC(=O)Nc1nc2cnc(Nc3cc(NC(=O)c4cccc(C5(C#N)CC5)c4Cl)ccc3C)nc2s1
%Inh [1]: 0%
%Inh [2]: 0%
%Inh [3]: 0%
%Inh [4]: 18%
%Inh [5]: 10%
%Inh [6]: 0%
%Inh [7]: 4%
%Inh [8]: 7%
%Inh [9]: 14%
%Inh [10]: 0%
%Inh [11]: 6%
%Inh [12]: 33%
%Inh [13]: 0%
%Inh [14]: 12%
%Inh [15]: 0%
%Inh [16]: 0%
%Inh [17, 21]: 7%
%Inh [18, 21]: 0%
%Inh [19]: 9%
%Inh [20]: 6%

O=C(Nc1ccccc1F)NC1CCN(c2ccnc(Nc3ccc(F)cc3)n2)CC1 [GSK1379800]
%Inh [1]: 7%
%Inh [2]: 0%
%Inh [3]: 0%
%Inh [4]: 13%
%Inh [5]: 0%
%Inh [6]: 33%
%Inh [7]: 0%
%Inh [8]: 0%
%Inh [9]: 0%
%Inh [10]: 9%
%Inh [11]: 32%
%Inh [12]: 12%
%Inh [13]: 0%
%Inh [14]: 1%
%Inh [15]: 0%
%Inh [16]: 0%
%Inh [17, 21]: 0%
%Inh [18, 21]: 0%
%Inh [19]: 0%
%Inh [20]: 0%

CCn1c(-c2nonc2N)nc2c(C#CC(C)(C)O)ncc(OCCCCN)c21.O=C(O)C(F)(F)F.O=C(O)C(F)(F)F [GSK507274]
%Inh [1]: 50%
%Inh [2]: 0%
%Inh [3]: 34%
%Inh [4]: 5%
%Inh [5]: 34%
%Inh [6]: 11%
%Inh [7]: 1%
%Inh [8]: 0%
%Inh [9]: 0%
%Inh [10]: 68%
%Inh [11]: 29%
%Inh [12]: 0%
%Inh [13]: 40%
%Inh [14]: 81%
%Inh [15]: 88%
%Inh [16]: 49%
%Inh ([17]; 1 µM): 98.1%
%Inh ([18]; 1 µM): 89%
%Inh [19]: 99%
%Inh [20]: 8%

Cc1ccc(C(=O)N2CC[C@@H](O)C2)cc1-n1c(C)cc(OCc2ccc(F)cc2F)c(Br)c1=O
%Inh [1]: 0%
%Inh [2]: 0%
%Inh [3]: 0%
%Inh [4]: 31%
%Inh [5]: 0%
%Inh [6]: 0%
%Inh [7]: 0%
%Inh [8]: 0%
%Inh [9]: 0%
%Inh [10]: 0%
%Inh [11]: 0%
%Inh [12]: 4%
%Inh [13]: 0%
%Inh [14]: 0%
%Inh [15]: 0%
%Inh [16]: 0%
%Inh [17, 21]: 0%
%Inh [18, 21]: 0%
%Inh [19]: 0%
%Inh [20]: 0%

CC(=O)N1CCN(c2ccc(Nc3nccc(-c4sc(C(C)C)nc4-c4cccc(NS(=O)(=O)c5cccc(Cl)c5)c4)n3)cn2)CC1 [GSK1660437]
%Inh [1]: 90%
%Inh [2]: 0%
%Inh [3]: 42%
%Inh [4]: 0%
%Inh [5]: 6%
%Inh [6]: 2%
%Inh [7]: 32%
%Inh [8]: 73%
%Inh [9]: 85%
%Inh [10]: 17%
%Inh [11]: 0%
%Inh [12]: 91.8%
%Inh [13]: 5%
%Inh [14]: 72%
%Inh [15]: 90.1%
%Inh [16]: 57%
%Inh [17, 21]: 0%
%Inh [18, 21]: 0%
%Inh [19]: 0%
%Inh [20]: 98.6%

CN(C)S(=O)(=O)c1cc(-c2ccc3nccc(-c4cccc(S(N)(=O)=O)c4)c3c2)cnc1N [GSK1669921]
%Inh [1]: 0%
%Inh [2]: 0%
%Inh [3]: 34%
%Inh [4]: 0%
%Inh [5]: 10%
%Inh [6]: 0%
%Inh [7]: 0%
%Inh [8]: 31%
%Inh [9]: 32%
%Inh [10]: 3%
%Inh [11]: 11%
%Inh [12]: 4%
%Inh [13]: 0%
%Inh [14]: 7%
%Inh [15]: 21%
%Inh [16]: 39%
%Inh [17, 21]: 1%
%Inh [18, 21]: 3%
%Inh [19]: 0%
%Inh [20]: 5%

CCc1ccc(-c2ccc3c(c2)-c2c(cnn2C)S(=O)(=O)N3C)cc1
%Inh [1]: 0%
%Inh [2]: 0%
%Inh [3]: 5%
%Inh [4]: 0%
%Inh [5]: 0%
%Inh [6]: 0%
%Inh [7]: 0%
%Inh [8]: 0%
%Inh [9]: 0%
%Inh [10]: 0%
%Inh [11]: 0%
%Inh [12]: 11%
%Inh [13]: 0%
%Inh [14]: 0%
%Inh [15]: 2%
%Inh [16]: 0%
%Inh [17, 21]: 1%
%Inh [18, 21]: 9%
%Inh [19]: 0%
%Inh [20]: 0%

O=C(Nc1n[nH]c2cc(-c3ccoc3)ccc12)C1CC1 [SB-738481]
%Inh [1]: 4%
%Inh [2]: 0%
%Inh [3]: 8%
%Inh [4]: 2%
%Inh [5]: 1%
%Inh [6]: 0%
%Inh [7]: 11%
%Inh [8]: 16%
%Inh [9]: 0%
%Inh [10]: 9%
%Inh [11]: 100%
%Inh [12]: 4%
%Inh [13]: 0%
%Inh [14]: 0%
%Inh [15]: 15%
%Inh [16]: 18%
%Inh [17, 21]: 0%
%Inh [18, 21]: 0%
%Inh [19]: 0%
%Inh [20]: 61%

Source: paper PMC5540273 (PLoS ONE, 2017)
